Assay results: PubChem BioAssay (NCATS)
Results filed as inconclusive are left out. Activity calls are given as the source filed them. The call rests on the fitted dose curve; in most records, active means well fitted curve in the direction sought with a large enough effect; inconclusive means small, poorly fitted or top-dose-only effect, or another doubt; inactive means no such curve, though single readings can be large; an effect the other way counts as inactive or inconclusive.

What was measured:
[1] = qHTS to identify inhibitors of the type 1 interferon - major histocompatibility complex class I in skeletal muscle: primary screen against the NCATS Pharmaceutical Collection (AID 1347407);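 further: luminescence of HiBiT knocked into endogenous HLA-B as interferon-induced MHC class I level; on the % scale 0 is the no-effect control and ±100 the full control effect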
How it was run: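 Luminescence from HiBiT-tagged endogenous HLA-B*08:01 served as the read-out of IFN-beta-induced MHC class I in CRISPR-engineered C25cl48 myoblasts. Cells received 4 ng/ml IFN-beta plus compound (high final 46 uM, […]) for 24 h.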

[2] = target: Protein phosphatase 1D (Homo sapiens) (UniProt O15297); assay: RapidFire Mass Spectrometry qHTS Assay for Modulators of WT P53-Induced Phosphatase 1 (WIP1) (AID 1347424);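 further: amount of dephosphorylated VEPPL-S-QETFS peptide product formed by WIP1; series mostly up to about 63 µM; plate controls were DMSO wells for no effect and GSK830371 inhibitor control at 10 µM for full effect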
How it was run: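 10 nM WIP1 preincubated with compounds 1 hr at room temperature in pH 7.5 Tris buffer with 30 mM MgCl2, 1 mM TCEP; 2 uM VEPPL-pS-QETFS phosphopeptide for 5 min, formic acid quench; dephosphorylated product quantified by RapidFire MS against labelled standard.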

[3] = target: Protein phosphatase 1D (Homo sapiens) (UniProt O15297); assay: Rhodamine-PBP qHTS Assay for Modulators of WT P53-Induced Phosphatase 1 (WIP1) (AID 1347425); further: % of control where 0% means no effect
How it was run: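 Read-out: Rhodamine-PBP fluorescence (ex 525/em 598 nm) for released Pi, read each minute for 11 min after adding 10 uM VEPPL-pS-QETFS; signal taken as f1 minus pre-substrate f0. Enzyme 5 nM WIP1 with 1 hr room-temperature compound preincubation.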

[4] = Primary qHTS for inhibitors of La Crosse Virus (LACV) - induced cell death in SH-SY5Y cells (AID 1508616);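 further: top concentration of the series differs between compounds; 0% = infected DMSO wells and 100% = uninfected DMSO wells; higher means more rescue of cells from virus-induced death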
How it was run: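 Protection against LACV-induced cell death is scored in SH-SY5Y cells exposed to compounds and virus (0.01 MOI) for 6 days. Data normalized to virus-infected DMSO wells and virus-free DMSO wells.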

[5] = target: Calcium and integrin-binding protein 1 (Homo sapiens) (UniProt Q99828); assay: Primary qHTS for Identification of Calcium Integrin Binding Protein 1 (CIB1) Competitor (AID 1508620);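 further: GST tagged CIB1 binding a fluorescein labelled alphaIIb integrin peptide tracer; top concentration of the series differs between compounds; on the % scale 0 is the no-effect control and ±100 the full control effect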
How it was run: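 Fluorescence polarization competition: GST-tagged CIB1 (1 uM final) preincubated with compound 15 min at room temperature, then FITC-labelled alphaIIb peptide (100 nM final) added. After 15 min at room temperature, polarization read at Ex 480/Em 540.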

[6] = target: Calcium and integrin-binding protein 1 (Homo sapiens) (UniProt Q99828); assay: Confirmatory qHTS for Identification of Calcium Integrin Binding Protein 1 (CIB1) Competitor (AID 1508617); further: on the % scale 0 is the no-effect control and ±100 the full control effect; nearly all actives have a fitted effect of over 65% in size
How it was run: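 Fluorescence polarization competition: CIB1-GST (1 uM final) in 5 mM HEPES pH 7.4, 125 mM NaCl, 5 mM CaCl2, 0.01% Tween20 preincubated 15 min RT with compound (up to 114 uM), then FITC-alphaIIb peptide (100 nM) added, 15 min RT.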

[7] = Primary qHTS for small molecule stabilizers of the endoplasmic reticulum resident proteome: Secreted ER Calcium Modulated Protein (SERCaMP) assay (AID 1508630); further: on the % scale 0 is the no-effect control and ±100 the full control effect
How it was run: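 GLuc-SERCaMP-expressing SH-SY5Y cells, pretreated 16 h with compound, are challenged with thapsigargin to empty ER calcium stores; after 4 h, coelenterazine is added directly to the medium and luminescence is imaged.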

[8] = Counterscreen qHTS for small molecule stabilizers of the endoplasmic reticulum resident proteome: GLuc-NoTag assay (AID 1508627);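 further: SH-SY5Y cells given compound then 100 nM thapsigargin to empty ER calcium; series mostly up to about 76 µM; 0% = thapsigargin alone and -100% = DMSO vehicle control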
How it was run: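 SH-SY5Y cells stably expressing constitutively secreted GLuc without SERCaMP tag, exposed to compound for 19 hr, then to 100 nM thapsigargin for 4 hr at 37C. Medium luciferase was read by coelenterazine luminescence without lysis.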

[9] = Cell Viability qHTS for small molecule stabilizers of the endoplasmic reticulum resident proteome (AID 1508629); details: cell viability counter-screen, 100 nM thapsigargin for final 4 h;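 further: human SH-SY5Y neuroblastoma cells carrying the GLuc-SERCaMP reporter; compound exposure about 46 h in total before the viability read; on the % scale 0 is the no-effect control and ±100 the full control effect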

Calcium and integrin-binding protein 1 (Homo sapiens), sequence (Q99828 whole entry, looked up): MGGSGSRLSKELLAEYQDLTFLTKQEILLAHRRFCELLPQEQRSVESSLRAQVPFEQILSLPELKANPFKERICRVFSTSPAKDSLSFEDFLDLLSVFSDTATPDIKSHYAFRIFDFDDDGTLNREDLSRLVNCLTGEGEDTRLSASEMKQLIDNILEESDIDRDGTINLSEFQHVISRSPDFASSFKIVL
Protein phosphatase 1D (Homo sapiens), sequence (O15297 whole entry, looked up): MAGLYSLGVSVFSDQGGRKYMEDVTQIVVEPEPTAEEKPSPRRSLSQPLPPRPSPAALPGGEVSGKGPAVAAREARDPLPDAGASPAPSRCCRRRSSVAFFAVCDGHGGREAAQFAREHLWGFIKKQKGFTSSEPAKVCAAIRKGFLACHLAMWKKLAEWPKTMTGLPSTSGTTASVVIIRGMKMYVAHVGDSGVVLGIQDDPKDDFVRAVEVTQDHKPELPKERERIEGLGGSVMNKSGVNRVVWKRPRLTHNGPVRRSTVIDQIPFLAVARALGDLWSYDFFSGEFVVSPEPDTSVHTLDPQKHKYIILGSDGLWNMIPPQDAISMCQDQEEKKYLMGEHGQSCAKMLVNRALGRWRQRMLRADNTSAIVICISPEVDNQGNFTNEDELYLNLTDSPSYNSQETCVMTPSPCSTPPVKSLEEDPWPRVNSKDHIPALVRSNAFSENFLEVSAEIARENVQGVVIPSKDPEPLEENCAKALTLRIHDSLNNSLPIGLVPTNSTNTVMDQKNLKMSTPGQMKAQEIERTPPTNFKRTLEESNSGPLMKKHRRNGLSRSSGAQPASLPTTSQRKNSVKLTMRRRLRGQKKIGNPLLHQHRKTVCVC

O=C1OC(OC(=O)c2cccnc2Nc2cccc(C(F)(F)F)c2)c2ccccc21 (configuration not stated)
inactive: Potency [1] | outcome [2] | outcome [3] | outcome [4] | outcome [5]

CC[C@@]1(c2ccccc2)NC(=O)N(C)C1=O
inactive: Potency [1] | outcome [2] | outcome [3] | outcome [4] | outcome [5]

CCCOC(=O)c1ccccc1
inactive: Potency [1] | outcome [2] | outcome [3] | outcome [4] | outcome [5]

N[C@@H](CSSC[C@H](N)C(=O)O)C(=O)O
inactive: activity change, negative = inhibition [1] 0.957% [at 0.727 µM] | activity change, negative = inhibition [2] -0.373% [at 0.505 µM] | activity change, negative = inhibition [3] 14.5% [at 0.575 µM] | activity change [4] -4.86% [at 0.0343 µM] | activity change, negative = inhibition [5] 1.18% [at 1.07 µM]

CCN(CC)CCSC(=O)C(c1ccccc1)c1ccccc1
inactive: Potency [1] | outcome [2] | outcome [3] | outcome [4] | outcome [5]

O=C1c2c(O)cccc2Cc2cccc(O)c21
inactive: Potency [1] | outcome [2] | outcome [3] | outcome [4] | outcome [5]

CN(C)CCCO[C@@H]1[C@H]2OC(C)(C)O[C@H]2O[C@@H]1C(O)CO (some centres not stated)
inactive: Potency [1] | outcome [2] | outcome [3] | outcome [4] | outcome [5]

CCOc1ccc2ccccc2c1C(=O)N[C@@H]1C(=O)N2[C@@H]1SC(C)(C)[C@@H]2C(=O)O
inactive: Potency [1] | outcome [2] | outcome [3] | outcome [4] | outcome [5]

COc1cc(C(=O)N2CCOCC2)cc(OC)c1OC
inactive: Potency [1] | outcome [2] | outcome [3] | outcome [4] | outcome [5]

CC(=O)NC(Cc1ccccc1)C(=O)O (configuration not stated)
inactive: Potency [1] | outcome [2] | outcome [3] | outcome [4] | Potency [6] | outcome [5] | Potency [7]

C[C@@H](O)[C@H](N)C(=O)O
inactive: Potency [1] | outcome [2] | outcome [3] | outcome [4]

CCOC(=O)[C@H](CCc1ccccc1)N[C@@H](C)C(=O)N1C(=O)N(C)C[C@H]1C(=O)O
inactive: Potency [1] | outcome [2] | outcome [3] | outcome [4] | outcome [5]

O=C(O)CC(O)C(=O)O (configuration not stated)
inactive: Potency [1] | outcome [2] | outcome [3] | outcome [4] | outcome [5]

COc1ccc2cc1Oc1cc3c(cc1OC)CC[N+](C)(C)[C@H]3Cc1ccc(cc1)Oc1c(OC)c(OC)cc3c1[C@@H](C2)[N+](C)(C)CC3
inactive: Potency [1] | outcome [2] | outcome [3] | outcome [4] | outcome [5]

NCC(=O)CCC(=O)O
inactive: Potency [1] | outcome [2] | outcome [3] | outcome [4] | outcome [5]

O=C(O)COc1nn(Cc2ccccc2)c2ccccc12
inactive: Potency [1] | outcome [2] | outcome [3] | outcome [4] | outcome [5]

Oc1ccc(C(O)CNCCCCCCNCC(O)c2ccc(O)c(O)c2)cc1O (configuration not stated)
inactive: Potency [1] | outcome [2] | outcome [3] | outcome [4] | outcome [5]

CN1[C@@H]2CC[C@H]1CC(OC(=O)C(O)c1ccccc1)C2 (some centres not stated)
inactive: Potency [1] | outcome [2] | outcome [3] | outcome [4] | outcome [5]

CC12CCC(CC1)C(C)(C)O2
inactive: Potency [1] | outcome [2] | outcome [3] | outcome [4] | outcome [5]

CC/C=C(\C(=O)N[C@@H]1C(=O)N2C(C(=O)OCOC(=O)C(C)(C)C)=C(COC(N)=O)CS[C@H]12)c1csc(N)n1
inactive: Potency [1] | outcome [2] | outcome [3] | outcome [4] | outcome [5]

CC1(C)CO[C@@H](CC(=O)O)CN1
inactive: Potency [1] | outcome [2] | outcome [3] | outcome [4] | outcome [5]

CC1CC(OC(=O)C(O)c2ccccc2)CC(C)(C)N1C (configuration not stated)
inactive: Potency [1] | outcome [2] | outcome [3] | outcome [4] | outcome [5]

Cc1cc2c(cc1S(N)(=O)=O)S(=O)(=O)CCC2
inactive: Potency [1] | outcome [2] | outcome [3] | outcome [4] | outcome [5]

CC(C)(C)C(=O)NCCCC(=O)O
inactive: Potency [1] | outcome [2] | outcome [3] | outcome [4] | outcome [5]

CN1CCOC(c2ccccc2)c2ccccc2C1 (configuration not stated)
inactive: Potency [1] | outcome [2] | outcome [3] | outcome [4] | outcome [5]

O=C1O[C@H]([C@@H](O)CO)C(O)=C1O
inactive: Potency [1] | outcome [2] | outcome [3] | outcome [4]

CC1=C(C/C=C(\C)CCC[C@H](C)CCC[C@H](C)CCCC(C)C)C(=O)c2ccccc2C1=O
inactive: Potency [1] | outcome [2] | outcome [3] | outcome [4] | outcome [5]

O=S(=O)(O)NC1CCCCC1
inactive: Potency [1] | outcome [2] | outcome [3] | outcome [4] | outcome [5]

CCCCC/C(C=O)=C\c1ccccc1
inactive: Potency [1] | outcome [2] | outcome [3] | outcome [4] | outcome [5]

CCC(=O)Nc1ccc(O)cc1
inactive: Potency [1] | outcome [2] | outcome [3] | outcome [4] | outcome [5]

COc1ccccc1O
inactive: Potency [1] | outcome [2] | outcome [3] | outcome [4] | outcome [5]

CCn1cc(C(=O)O)c(=O)c2cnc(N3CCNCC3)nc21
inactive: Potency [1] | outcome [2] | outcome [3] | outcome [4] | outcome [5] | Potency [7]

CC(C)(C)C(=O)C(Oc1ccc(Cl)cc1)n1ccnc1 (configuration not stated)
inactive: Potency [1] | outcome [2] | outcome [3] | outcome [4] | outcome [5] | Potency [7]

COc1ccc(S(=O)(=O)Nc2nnc(CC(C)C)s2)cc1
inactive: Potency [1] | outcome [2] | outcome [3] | outcome [4] | outcome [5] | Potency [7]

COc1cc(C)c(Cc2cnc(N)nc2N)cc1OC
inactive: Potency [1] | outcome [2] | outcome [3] | outcome [4] | outcome [5] | Potency [8] | max response [9] 8.8%

C[C@]12CC[C@@H]3c4ccc(O)cc4CC[C@H]3[C@@H]1CC[C@@H]2OC(=O)CCC1CCCC1
inactive: Potency [1] | outcome [2] | outcome [3] | outcome [4] | outcome [5] | Potency [7]

NC(=O)NNc1ccccc1
inactive: Potency [1] | outcome [2] | outcome [3] | outcome [4] | outcome [5] | Potency [7]
